Screens: PubChem BioAssay, National Center for Advancing Translational Sciences (NCATS)
The entries come from a sample that favours hits as a whole.
ALOX12 inh = blocks human arachidonate 12S-lipoxygenase | actives 1.1% (n = 580,000) | P18054 | purified 12hLO, xylenol orange hydroperoxide absorbance | Potency, µM (doses to about 108 µM), without a hit: top-dose activity change, negative = inhibition, usual class: inhibitors; also: potency is read from the fitted curve at half-maximal effect
Target sequence (P18054 whole entry, looked up): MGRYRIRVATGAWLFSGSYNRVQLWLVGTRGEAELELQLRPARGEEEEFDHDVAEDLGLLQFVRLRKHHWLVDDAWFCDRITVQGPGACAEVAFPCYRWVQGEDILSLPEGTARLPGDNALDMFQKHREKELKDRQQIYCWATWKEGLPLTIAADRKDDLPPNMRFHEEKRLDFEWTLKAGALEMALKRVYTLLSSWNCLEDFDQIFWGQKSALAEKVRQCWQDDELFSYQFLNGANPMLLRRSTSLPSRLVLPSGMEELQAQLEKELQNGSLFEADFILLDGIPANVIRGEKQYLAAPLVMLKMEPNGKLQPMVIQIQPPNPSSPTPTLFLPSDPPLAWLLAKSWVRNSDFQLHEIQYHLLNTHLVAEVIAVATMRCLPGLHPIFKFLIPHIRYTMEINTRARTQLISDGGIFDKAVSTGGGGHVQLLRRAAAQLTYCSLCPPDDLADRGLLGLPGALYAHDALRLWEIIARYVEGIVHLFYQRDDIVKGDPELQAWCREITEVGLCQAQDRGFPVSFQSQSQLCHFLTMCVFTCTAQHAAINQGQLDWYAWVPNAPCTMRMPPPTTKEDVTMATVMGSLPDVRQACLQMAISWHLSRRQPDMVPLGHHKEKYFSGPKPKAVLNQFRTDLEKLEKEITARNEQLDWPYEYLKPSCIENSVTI
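Purified human 12hLO at 150 nM in 25 mM Hepes, 0.01% Triton X-100, pH 7.0, preincubated 15 min at room temperature with compound. Reaction started with 40 uM arachidonic acid, 30 min at room temperature. Hydroperoxide measured by Fe-xylenol orange, 573/405 nm absorbance ratio.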
DT40 TDP1 CPT = growth inhibition of DT40 Tdp1-/-;hTDP1 cells with camptothecin (screen for TDP1 inhibitors); chicken DT40 Tdp1-/-;hTDP1 cells + 20 nM CPT, ATP luminescence, 48 h; Potency, µM (highest dose often 46.2 µM), without a hit: top-dose activity change, negative = growth inhibition, most hits filed as inhibitors; actives 12% (n = 420,000); also: potency is read from the fitted curve at half-maximal effect; nearly all actives have a fitted effect of over 55% in size
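Chicken DT40 Tdp1-/- cells complemented with human TDP1, 400 cells/well, exposed to compounds plus 20 nM camptothecin for at least 48 h at 37 C; viability read as ATP content by CellTiter-Glo luminescence.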
HT1080 IDH1KD tx = HT-1080 IDH1 knockdown cell toxicity (counter line) | HT-1080 IDH1 knockdown viability, ATP luminescence, 48 h | Potency, µM (highest dose often 46.1 µM), without a hit: top-dose activity, negative = toxicity, usual class: cytotoxic | actives 2% (n = 360,000) | AID 686971;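 also: potency is read from the fitted curve at half-maximal effect; 0% = DMSO wells and -100% = cell-free medium wells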
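Assay cells: HT-1080 with IDH1 knockdown, 750 per well, RPMI/5% FBS. Exposure: 48 h at 37 °C following 2 h pre-incubation. Read: CellTiter-Glo luminescence; fitted concentration-response, curve class assigned.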
IL-1B inflam inh = blocks inflammasome-driven IL-1 beta release. THP-1 LPS/ATP IL-1B secretion, AlphaLISA, 16 h; active compounds read low. AID 743279. actives 4.7% (n = 360,000). activity change, % at 57.5 µM; in the data active = activity change below about -50%; inconclusive = mostly about -30% to -49%
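Secreted IL-1B measured by AlphaLISA bead assay after 16 h compound exposure of THP-1 cells; compounds (final up to 57.5 uM) added 1 h before LPS (250 ng/mL) and ATP (1.25 mM) stimulation; lower signal means less secretion.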
HT1080-NT tox = kills 2HG-producing HT-1080-NT fibrosarcoma cells; HT-1080-NT fibrosarcoma viability, CellTiter-Glo ATP luminescence, 48 h; Potency, µM (doses to about 46.1 µM), for inactives: at the top dose activity, negative = less viability, usual class: cytotoxic; actives 1.6% (n = 360,000);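 also: NT is the 2HG producing partner of a matched IDH1 knockdown line; potency is read from the fitted curve at half-maximal effect; 0% = DMSO-treated cells and -100% = media-only wells without cells; nearly all actives have a fitted effect of over 55% in size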
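A 48-hour cytotoxicity screen used HT-1080-NT cells plated 2 hours before compound delivery. ATP-based CellTiter-Glo luminescence measured viability, normalized to DMSO and no-cell controls.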
DT40 TDP1 no CPT = qHTS for Inhibitors of human tyrosyl-DNA phosphodiesterase 1 (TDP1): qHTS in cells in absence of CPT | DT40 Tdp1-/- hTDP1 cells, no CPT, ATP luminescence, 48 h | Potency, µM (titrated, usually from 46.2 µM), for inactives: top-dose activity change, negative = growth inhibition, usual class: inhibitors | actives 15% (n = 420,000); also: potency is read from the fitted curve at half-maximal effect; nearly all actives have a fitted effect of over 55% in size
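DT40 Tdp1-/-;hTDP1 cells, no CPT (DMSO vehicle only), 400 cells/well; compounds pin-transferred; ≥48 hr, 37 °C; CellTiter-Glo 30 min RT dark, luminescence read.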
An asterisk follows results filed as active; [ ] = another dose, or the depositor's remark. Unless noted, calls follow the shape of the dose curve; as a rule, active = well fitted curve in the direction sought with a large enough effect; inconclusive = small, poorly fitted or top-dose-only effect, or another doubt; inactive = no such curve, though single readings can be large; an effect the other way counts as inactive or inconclusive. Unless noted, % is scaled to controls: 0 for no effect and ±100 for the full control effect.

Results for Cc1ccc(-c2nc(N)c3c(-c4ccc(C)cc4)nn(C(C)(C)C)c3n2)cc1 ?
ALOX12 inh: 61%; DT40 TDP1 CPT: inconclusive; HT1080 IDH1KD tx: 14%; IL-1B inflam inh: -3; HT1080-NT tox: 15%; DT40 TDP1 no CPT: -30%

How did Cc1ccc(C(=O)N2CCCC(c3nc4ccccc4[nH]3)C2)c(C)c1 (stereo unspecified) do in these assays?
ALOX12 inh: -10%

What do the screens show for `C=CCNC(=O)N[C@H]1CCN(C(=O)CSC)[C@@H]1C(=O)N[C@H](Cc1ccccc1)C(N)=O`?
ALOX12 inh: 70%

How did CN1CCC2(CC1)N=C(SCC(=O)Nc1cc(F)ccc1F)C(c1ccccc1)=N2 do in these assays?
ALOX12 inh: -9%

What do the screens show for `CNC(=O)[C@H]1C[C@H](Oc2cccnc2)CN1C(=O)Cc1ccccc1`?
ALOX12 inh: 14%

What do the screens show for `CCOc1cc(Cl)c(C=O)cc1OC`?
ALOX12 inh: 3%

How did CCc1nonc1NC(=O)c1oc2cc(C)c(Cl)cc2c1C do in these assays?
ALOX12 inh: 6%; DT40 TDP1 CPT: inconclusive; HT1080 IDH1KD tx: 20%; IL-1B inflam inh: 17; HT1080-NT tox: 12%; DT40 TDP1 no CPT: 9.2µM*

Results for Nc1nccc(/C=C/c2c(F)cccc2Cl)n1 ?
ALOX12 inh: 6%; DT40 TDP1 CPT: -3%; HT1080 IDH1KD tx: -11%; IL-1B inflam inh: -85*; HT1080-NT tox: -3%; DT40 TDP1 no CPT: -5%

How did COc1ccc(NC(NC(=O)c2ccc(OC)cc2)C(Cl)(Cl)Cl)cc1 (stereo unspecified) do in these assays?
ALOX12 inh: inconclusive; DT40 TDP1 CPT: inconclusive; HT1080 IDH1KD tx: -19%; IL-1B inflam inh: -78*; HT1080-NT tox: 4%; DT40 TDP1 no CPT: inconclusive

Results for CC(C)C1C(=O)N(Cc2cn(CCC3OCCCO3)nn2)CCS(=O)(=O)N1Cc1ccc(-c2cccc(N(C)C)c2)cc1 (stereo unspecified) ?
ALOX12 inh: 6%; DT40 TDP1 CPT: 5%; HT1080 IDH1KD tx: 1%; IL-1B inflam inh: 7; HT1080-NT tox: 1%; DT40 TDP1 no CPT: -3%

What do the screens show for `O=C(NNC(=O)c1ccccc1-n1cccc1)c1ccc(Cl)cc1`?
ALOX12 inh: 0%; DT40 TDP1 CPT: 5%; HT1080 IDH1KD tx: 8%; IL-1B inflam inh: 10; HT1080-NT tox: 12%; DT40 TDP1 no CPT: -11%

What do the screens show for `COc1ccc(-c2cc(NC=O)c3ncc(-c4cccc(C(F)(F)F)c4)n3c2)cc1OC`?
ALOX12 inh: inconclusive; DT40 TDP1 CPT: 23µM*; HT1080 IDH1KD tx: 21µM*; IL-1B inflam inh: -63*; HT1080-NT tox: inconclusive; DT40 TDP1 no CPT: 21µM*

What do the screens show for `Cc1nnc2ccc(NC3CC3)nn12`?
ALOX12 inh: 13%

What do the screens show for `O=C(Cn1ncc2ccccc2c1=O)Nc1cc(F)cc(F)c1`?
ALOX12 inh: -25%

What do the screens show for `CCOC(=O)c1cnc2ccc(OCC)cc2c1Nc1cc(Cl)c(OC)cc1OC`?
ALOX12 inh: -29%; DT40 TDP1 CPT: 15µM*; DT40 TDP1 no CPT: 26µM*

How did O=C(Cc1cccs1)N/N=C\c1ccc([N+](=O)[O-])s1 do in these assays?
ALOX12 inh: -4%; DT40 TDP1 CPT: 8.2µM*; HT1080 IDH1KD tx: -28%; IL-1B inflam inh: 7; HT1080-NT tox: inconclusive; DT40 TDP1 no CPT: 21µM*

How did CCOC(=O)C1CCCN(c2ncnc3c2cnn3-c2cccc(C)c2)C1 (stereo unspecified) do in these assays?
ALOX12 inh: 2%; DT40 TDP1 CPT: -12%; HT1080 IDH1KD tx: 18%; IL-1B inflam inh: 6; HT1080-NT tox: 9%; DT40 TDP1 no CPT: -10%

What do the screens show for `OC(CNCCc1ccc(C(F)(F)F)cc1)COc1ccc2ccccc2c1` (stereo unspecified)?
ALOX12 inh: inconclusive; DT40 TDP1 CPT: inconclusive; HT1080 IDH1KD tx: -7%; IL-1B inflam inh: -101*; HT1080-NT tox: 3%; DT40 TDP1 no CPT: -49%

What do the screens show for `CC(OC(=O)c1nn(C(C)C)c(=O)c2ccccc12)C(=O)Nc1nc(-c2ccccc2)cs1` (stereo unspecified)?
ALOX12 inh: -14%
